# “And” between values parts separate entries of the source, which are not always exact repeats. Identical values can stand only once. In all, about 400,000 compounds went through this assay and about 5,500 (1.4%) were called active. Roughly 9% stayed inconclusive and do not appear here. This is one part of a sample in which actives are shown more often than they occur. Calls follow the shape of the dose curve; as a rule, active = well fitted cell-killing curve with a large enough effect; inconclusive = small, poorly fitted or top-dose-only effect, or effect the other way; inactive = flat fitted curve, though single readings scatter.
# Assay: qHTS assay for MDR1-selective chemotherapeutics: Primary screen using the parental adenocarcinoma cell KB-3-1; also: nearly all actives have a fitted effect of over 60% in size
# Settings: KB-3-1 viability, CellTiter-Glo ATP luminescence, 72 h; series mostly up to 46.1 µM; activity change, negative = cytotoxic: at the top concentration
# In short: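 Viability of parental KB-3-1 cells, measured by CellTiter-Glo luminescence, followed a 72 h incubation at 37 °C with pinned compounds in phenol-red-free DMEM containing 10% FBS.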
# % is scaled to controls: 0 for no effect and ±100 for the full control effect; potency is read from the fitted curve at half-maximal effect.
SMILES,"activity change, negative = cytotoxic",Potency
CCc1ccc(S(=O)(=O)n2ccnc2)cc1,16.3% (inactive),
O=C(CSc1nc2c(c(=O)[nH]1)CN(Cc1ccc3c(c1)OCO3)CC2)Nc1cc(F)ccc1F,1.29% (inactive),
Cc1cc(C)nc(N/N=C/c2c(CO)cnc(C)c2O)n1,13.8% (inactive),
CCN(CC)S(=O)(=O)c1ccc(N(C)Cc2ccc(C(F)(F)F)cc2)nc1,,10.3 µM (active)
Cn1c(C(=O)N2CCC(C(=O)N3CCN(c4ccccc4)CC3)CC2)cc2sccc21,-16.4% (inactive),
Cc1csc2nc(COc3ccc(NC(=O)COc4ccccc4)cc3)cc(=O)n12,0.478% (inactive),
COc1cc(C(=O)N(Cc2ccc(C(C)C)cc2)C2CCS(=O)(=O)C2)cc(OC)c1OC (configuration not stated),-5.08% (inactive),
COc1cc(C2c3cc4c(cc3C(O)C3COC(=O)C23)OCO4)cc(OC)c1OC (configuration not stated),,146 nM (active) and 164 nM (active)
COCCNc1nc(N)c([N+](=O)[O-])c(N2CCCCCC2)n1,-7.28% (inactive),
O=C(CCC(=O)N1CC2CCCN2c2ccccc21)NCc1ccccc1Cl (configuration not stated),-1.48% (inactive),
O=C1/C(=C\c2ccccc2Cl)SC(=S)N1CCC(=O)N1CCCc2ccccc21,,23.1 µM (active)
COc1ccc(/C=C2\N=C3CCCN3C2=O)cc1,5.91% (inactive),
Cc1ccc(C2CCN(C(=S)Nc3cccc(Cl)c3)C2)cc1 (configuration not stated),3.93% (inactive),
C=CCn1c(SCC(=O)NCCCO)nc2sc3c(c2c1=O)CCC3,2.97% (inactive),
COc1ccccc1N1CC(C(=O)Nc2ccc(S(=O)(=O)N3CCOCC3)cc2)CC1=O (configuration not stated),8.27% (inactive),
COc1ccccc1N1CCN(C(=O)c2cc(=O)c3cc(C)ccc3o2)CC1,,13 µM (active)
COc1ccc2cc(C3=CC(=O)C[C@H](c4ccc5c(c4)OCO5)C3)ccc2c1,3.24% (inactive),
CCCn1ccc2c(OCC(=O)NCc3ccc(F)cc3)cccc2c1=O,2.13% (inactive),
O=C(Nc1cc(Br)ccc1F)c1nc[nH]c1C(=O)NCc1ccccc1,-0.0726% (inactive),
CCn1c(=O)c2ccccc2n(CC(=O)N2CCCc3ccccc32)c1=O,-0.819% (inactive),
C/C(CC(=O)NCc1ccc(Cl)cc1)=N\NC(=O)COc1ccc(C)cc1Br,,5.17 µM (active)
O=C(COC(=O)c1cnc(Cl)c(Cl)c1)NCc1ccco1,8.56% (inactive),
Cc1ccc(S(=O)(=O)C2(S(=O)(=O)c3ccc(C)cc3)CCCC2)cc1,,6.51 µM (active)
CC(=N\NC(=O)c1cc(Br)ccc1O)/C(=N/O)C(=O)Nc1ccccc1,-43.4% (inactive),
COc1ccc(Cn2cc(C(=O)c3ccc(C)cc3)c(=O)c3cc(OC)c(OC)cc32)cc1,11.2% (inactive),

SMILES,"activity change, negative = cytotoxic",Potency
CCc1nc2onc(C)c2c(=O)n1CC(=O)O,-2.75% (inactive),
O=C(Nc1ccc(-c2nc3cc(NC(=O)c4ccccc4Cl)ccc3o2)cc1)c1ccccc1Cl,-9.52% (inactive),
O=C(NN=Cc1ccccc1O)NN=Cc1ccccc1O,,14.6 µM (active)
CC1(C)CCSC(/C=C/c2ccccc2)=N1,,14.6 µM (active)
CNc1ccc(-c2nc(-c3ccccc3C)no2)cc1[N+](=O)[O-],-1.62% (inactive),
CC1CC(C)CN(C/C=C/c2ccccc2[N+](=O)[O-])C1 (configuration not stated),2.5% (inactive),
COC(=O)c1ccc(NC(=O)c2cnn(-c3ccc(Cl)cc3)c2C2CCN(C(=O)OC(C)(C)C)CC2)cc1,5.93% (inactive),
O=C(NNC(=O)c1cc(S(=O)(=O)N2CCCCC2)ccc1Cl)c1ccccc1O,-19.1% (inactive),
Cc1cccc(NC(=S)NCc2ccc3[nH]c4c(c3c2)CCCC4)c1,,16.4 µM (active)
CC1=Nc2cc(C(=O)N3CCC(C)CC3)ccc2Sc2ccc(Cl)cc21,-7.06% (inactive),
CCOc1cc(-c2nnc(SCC(=O)NC3CCCC3)nc2-c2ccc(OC)c(OCC)c2)ccc1OC,-2.41% (inactive),
Cc1ccc(-c2ccc(CN3C(C)C(=O)N(Cc4cn(CCC5OCCCO5)nn4)CCS3(=O)=O)cc2)cc1 (configuration not stated),-18.8% (inactive),
CCc1ccc(-c2nn3c(C)nnc3s2)cc1NC(=O)c1ccc(-c2cccc(Cl)c2)o1,-4.36% (inactive),
CCCN(CCC)C(=O)C(Cc1ccccc1)NS(=O)(=O)c1ccc2c(c1)c(=O)n(C)c(=O)n2C (configuration not stated),1% (inactive),
Cc1ccc2oc(C(=O)Nc3ccc(S(=O)(=O)N4CCCCCC4)cc3)cc(=O)c2c1,25.6% (inactive),
COc1ccc(CNc2nc(-c3ccc(Cl)cc3)cc(C(F)(F)F)n2)cc1,2.34% (inactive),
CC1CCCCC1NC(=O)/C(C#N)=C/C=C/c1ccccc1[N+](=O)[O-] (configuration not stated),,5.8 µM (active)
Cc1ccc(CNC(=O)CN2CCN(Cc3ccc(Cl)cc3)C2=O)cc1,9.48% (inactive),
Cc1cc2nc(NC(=O)c3ccc(S(=O)(=O)N4CCOCC4)cc3)sc2cc1C,22.1% (inactive),
COc1ccc(CCNC(=O)COC(=O)c2cc(=O)c3ccccc3o2)cc1,-1.64% (inactive),
Cc1cc(/C=C2/SC(=O)N(CC(=O)OC(C)C)C2=O)c(C)n1C,-8.03% (inactive),
COc1ccc2c(c1)c(=Cc1ccc(N(C)C)cc1)c1cc(-c3ccccc3)[n+](C)n12,,3.66 µM (active)
CCc1ccc(Sc2cc(C(=O)NCCCOC(C)C)c3ccccc3n2)cc1,-1.08% (inactive),
Cc1c(CN2CCC(CO)(CCOc3ccccc3)CC2)[nH]c2ccc(Cl)cc12,,14.6 µM (active)
CCn1c(/C=C/Nc2ccccc2)[n+](CC)c2ccc(C(=O)OCC(F)(F)F)cc21,,18.4 µM (active)

SMILES,"activity change, negative = cytotoxic",Potency
Oc1ccccc1-c1nc(/C=C/c2ccc(F)cc2)no1,-0.486% (inactive),
COc1ccccc1C1=CC(=O)CCC1,28.5% (inactive),
O=C(Nc1cc(-c2nc3ccccc3o2)ccc1Cl)c1cc([N+](=O)[O-])ccc1N1CCOCC1,-0.615% (inactive),
CN(c1ccccc1)S(=O)(=O)c1ccc(NC(=O)COc2ccccc2)cc1,0% (inactive),
C=CCn1c(CC(=O)Nc2cccc(OC)c2)nnc1SCC(=O)NC1CCCCC1,19% (inactive),
N#Cc1ccc(OCC(=O)Nc2nc(-c3ccccn3)cs2)cc1,,16.4 µM (active)
COc1ccccc1NC(=O)c1cc(S(=O)(=O)NCCc2ccccc2)ccc1F,1.79% (inactive),
Cc1ccc(Cl)cc1NC(=O)CCS(=O)(=O)c1ccc(Br)s1,10.5% (inactive),
COc1ccc(NC(=O)c2ccc3nc(C(C)C)oc3c2)cc1OC,-2.26% (inactive),
COc1ccc(CNc2nc(-c3ccc(Cl)cc3)nn2C(=O)c2ccccc2)cc1,-6.28% (inactive),
CCCCCn1c(=O)[nH]c2cc(C(=O)Nc3ccc(F)cc3)ccc2c1=O,-2.16% (inactive),
CCc1cnc2c(c1SCC(=O)c1ccccc1)c(=O)n(C)c(=O)n2C,9.68% (inactive),
O=C(NCc1ccc(F)cc1)c1ccc2nc(N3CCCCC3)sc2c1,16.9% (inactive),
CCC(=O)Nc1c(C(=O)N2CCN(c3ccc(F)cc3)CC2)oc2ccccc12,-8.2% (inactive),
Cc1ccc(OCCn2c(CNc3ccccc3C)nc3ccccc32)cc1,2.01% (inactive),
CCc1ccc2oc(-c3ccc(NC(=O)c4cc5ccccc5o4)cc3)nc2c1,-12.6% (inactive),
COc1ccccc1CNC(=O)CCn1c(=O)c2ccccc2n(CC(=O)Nc2ccc(Br)cc2F)c1=O,-26.4% (inactive),
COc1ccc(NC(=O)CCCN2C(=O)CCn3nc(-c4cn(C)c5ccccc45)cc32)cc1OC,11.5% (inactive),
O=C(Nc1ccccc1N1CCN(C(=O)c2ccccc2)CC1)c1ccco1,5.81% (inactive),
COC(=O)COc1cccc2c(=O)n(CC(=O)NCc3ccccc3)ccc12,,6.51 µM (active)
CCN(CC)S(=O)(=O)c1ccc(N(C)CCc2ccc(OC)c(OC)c2)nc1,-18.5% (inactive),
CCCCCn1c(=O)[nH]c2cc(C(=O)NCCN(C)CCCC)ccc2c1=O,-5.66% (inactive),
COc1ccc(S(=O)(=O)n2nc(C)c(S(=O)(=O)N3CCCCCC3)c2C)cc1,16.2% (inactive),
O=C(CN1C(=O)S/C(=C\c2ccccc2Cl)C1=O)NC1C=CS(=O)(=O)C1 (configuration not stated),0% (inactive),
O=S(=O)(CCc1nc2ccccc2o1)c1ccc(Cl)cc1,7.92% (inactive),

SMILES,"activity change, negative = cytotoxic",Potency
COc1ccc(CNC(=O)CSCc2nc(-c3ccccc3F)oc2C)cc1,-11.1% (inactive),
CCOC(=O)c1ccc(-c2ccc(/C=C(\C#N)C(=O)Nc3ccc(C)cc3)o2)cc1,10.4% (inactive),
CCOc1ccc(NC(=O)CCC(=O)N2CC(C)Oc3ccc(C)cc32)cc1 (configuration not stated),-8.02% (inactive),
Fc1ccc2[nH]c3c(N4CCSCC4)ncnc3c2c1,,5.17 µM (active)
COc1cc(-c2c(-c3ccc4c(c3)OCO4)noc2C)ccc1F,,3.26 µM (active)
CC(C)C(=O)Nc1cccc(NC(=O)c2ccc([N+](=O)[O-])cc2Cl)c1,1.16% (inactive),
Cc1nc2c(-c3ccccc3)c(C)nn2c(C)c1CCC(=O)NCCc1ccccc1,6.79% (inactive),
Cc1cccc(CSc2nc3ccncc3n2Cc2ccc(C(=O)O)cc2)c1,2.92% (inactive),
CC(=O)Nc1cccc(-c2cc(NC(C)=O)c3ncc(-c4ccccc4)n3c2)c1,-3.06% (inactive),
COc1cc(OC)cc(C(=O)NC(C(=O)N2CCC2)C(C)C)c1 (configuration not stated),3.72% (inactive),
O=C(c1ccco1)N(Cc1cccs1)c1ccc(O)cc1,3.03% (inactive),
COc1ccc(-c2cc(NCc3ccc(F)cc3)n3cnnc3n2)cc1,0.251% (inactive),
Cc1oc2c(c1C(=O)Nc1ccc(F)c(F)c1)C1=NCCN1C=N2,16.5% (inactive),
CCN(CC)S(=O)(=O)c1ccc(NC(=O)c2cnc(C)cn2)cc1,17.5% (inactive),
O=C(Nc1nc(-c2ccc3c(c2)OCO3)cs1)c1ccncc1,,2.91 µM (active)
COc1cc(-c2noc(C3CCCN(S(=O)(=O)c4cccc(Cl)c4)C3)n2)cc(OC)c1OC (configuration not stated),0% (inactive),
COc1cccc(-c2cc3nc(NCCOc4ccccc4Cl)n(C)c(=O)c3s2)c1,0% (inactive),
COc1ccccc1-n1c(-c2ccc(C)cc2)cn2c3c(=O)n(C)c(=O)n(C)c3nc12,16.8% (inactive),
CCOC(=O)CSC1=C(C#N)C(c2sccc2C)CC(=O)N1 (configuration not stated),,5.01 µM (active)
CCN(CC)S(=O)(=O)c1ccc(N2CCCC2)c(NC(=O)c2ccc([N+](=O)[O-])o2)c1,,6.51 µM (active)
Cc1ccc2cccc(NC(=O)c3cccc4ccccc34)c2n1,4.73% (inactive),
O=C(Nc1ccon1)c1nc[nH]c1C(=O)NCc1ccccc1,,5.8 µM (active)

# From PubChem BioAssay AID1347075 (National Center for Advancing Translational Sciences (NCATS), 2019)
